Source: PubChem BioAssay (Sanford-Burnham Center for Chemical Genomics)
Compounds with a hit are over-represented: about 28% of the library has one in this group of screens.
Mac1 fbg inh = blocks human CD11b/CD18 adhesion to fibrinogen; inhibition, % at 10 µM; AID 1497; P05107+P11215; 93,000 compounds, 0.54% hits; K562 CD11b/CD18 adhesion to fibrinogen, ATPlite luminescence; Mn2+ added to activate the integrin;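 active = primary inhibition of 50% or more at 10 µM, then 40% or more on retest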
CYP2C9 act = increases human cytochrome P450 2C9 activity | P11712 | recombinant CYP2C9, luciferin-H conversion, luminescence; active compounds read high; factor 1 = untreated enzyme, 0 = blocked | activation factor at 5 µM | 96,000 compounds, 1.4% hits;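 active = activation factor of 2 or more for CYP2C9 at a 5 µM dose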
Target sequence (P11712 whole entry, looked up): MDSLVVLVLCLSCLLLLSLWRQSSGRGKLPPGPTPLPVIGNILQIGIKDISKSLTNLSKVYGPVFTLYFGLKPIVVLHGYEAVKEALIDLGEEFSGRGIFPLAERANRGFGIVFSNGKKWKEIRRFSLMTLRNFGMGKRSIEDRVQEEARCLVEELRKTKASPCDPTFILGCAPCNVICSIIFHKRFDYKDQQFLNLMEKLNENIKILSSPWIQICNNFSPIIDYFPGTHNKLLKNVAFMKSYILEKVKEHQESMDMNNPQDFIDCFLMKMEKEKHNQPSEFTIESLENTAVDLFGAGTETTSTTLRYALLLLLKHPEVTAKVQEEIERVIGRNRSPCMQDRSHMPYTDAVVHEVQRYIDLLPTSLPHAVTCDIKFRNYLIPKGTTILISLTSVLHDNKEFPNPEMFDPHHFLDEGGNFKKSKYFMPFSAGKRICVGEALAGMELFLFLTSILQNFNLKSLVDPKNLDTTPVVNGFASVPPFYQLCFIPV
CYP2C19 act = increases human CYP2C19 enzyme activity; recombinant CYP2C19, luciferin-H EGE luminescence; active compounds read high; 0 = fully inhibited enzyme, 1 = untreated enzyme; P33261; AID 1025; 96,000 tested, under 10 active; activation factor at 5 µM;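 active = activation factor of at least 2 at 5 µM in the primary screen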
Mac1 fbg enh = enhancers of human CD11b/CD18 binding to fibrinogen. P05107+P11215. AID 1499. 93,000 compounds, 0.07% hits. activation, % at 10 µM. K562 CD11b/CD18 adhesion to fibrinogen, ATPlite luminescence;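 active = 10 µM primary screen giving 50% or more activity, confirmed by 40% or more on retest at that dose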
CYP2C9 inh = human CYP2C9 inhibition. inhibition, % at 5 µM. CYP2C9 Supersomes, luciferin-H conversion, luminescence. 96,000 compounds, 20% hits;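 active = blocking of liver enzyme CYP2C9 beyond about 50% at 5 µM, limit read from the data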
CYP2C19 inhib = inhibitors of human CYP2C19; P33261; 96,000 compounds, 21% hits; AID 778; CYP2C19 Supersomes, luciferin-H EGE luminescence, 30 min; inhibition, % at 5 µM;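 active = CYP2C19 inhibition above a set limit at 5 µM in the primary screen, cut at about 50% in these data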
Of the large screens only hits and unclear results are named; the others gave an inactive call.

Cc1cc(C)c2c3c(sc2n1)C(c1cccc(F)c1)C(C#N)=C(N)O3 (configuration not stated)	none
COc1ccc(S(=O)(=O)n2cnc3cc(C)c(C)cc32)cc1C	none
Cc1cccc(CSC2=CS(=O)(=O)c3ccccc3N2)c1	CYP2C9 inh 63.7, CYP2C19 inhib 53.9 (no result: Mac1 fbg inh, Mac1 fbg enh)
O=C(COc1ccc(Cl)cc1)NCc1nnc(SCC(=O)Nc2ccccc2)o1	CYP2C9 act 2
O=C1NC(=O)C(c2cn(-c3ccccc3)nc2-c2ccc(F)cc2)N1 (configuration not stated)	CYP2C9 inh 94
COc1cc(-c2nnc(SCc3cccnc3)n2C)cc(OC)c1O	none
CCOC(=O)c1c(N)sc(C(O)(C(F)(F)F)C(F)(F)F)c1-c1ccccc1	CYP2C9 inh 98.6, CYP2C19 inhib 89.8
O=C(OCC(=O)N1CCN(C(=O)COC(=O)c2ccncc2)CC1)c1ccncc1	none
COC(=O)C1=C(C)N(c2cc(Cl)cc(Cl)c2)C(=O)C1	CYP2C19 inhib 62
O=C1OC(Nc2ccc(F)cc2F)c2ccccc21 (configuration not stated)	none
CCOC(=O)c1cc(-c2ccncc2)nc2c1c(C)nn2C	CYP2C9 inh 50, CYP2C19 inhib 96
CCOc1cc(C(=O)Nc2ccc3c(c2)OCO3)ccc1OC(F)F	none
CCN(CC)C(=O)c1ccc(C(=O)c2c(C)cc(C)cc2C)cc1	none
CC1=C(C(=O)OC(C)C)C(c2ccccc2Cl)CC(=O)N1 (configuration not stated)	CYP2C19 inhib 86.7
CCCCC(=O)Nc1ccc(NC(=O)c2ccc3c(c2)OCO3)cc1OC	CYP2C9 inh 59.3, CYP2C19 inhib 85.9
O=C(CCl)NCc1c(Cl)cccc1-n1cccc1	none
CCNC(=S)N1CCC(c2nc3ccccc3s2)CC1	CYP2C19 inhib 84 (no result: Mac1 fbg inh, Mac1 fbg enh)
O=[N+]([O-])c1ccc(-c2cc(-c3ccncc3)nc3ccc4ccccc4c23)cc1	none
Cc1ccc(CN(c2ccc(C(=O)N3CCc4ccccc4C3)cc2)S(C)(=O)=O)cc1	CYP2C9 inh 84.3
COc1cc2c(cc1OC)CN(Cc1cc(=O)oc3c(C)c(C)ccc13)CC2	none (no result: CYP2C9 act, CYP2C19 act, CYP2C9 inh, CYP2C19 inhib)
CCOC(=O)C1=C(CSc2nc3ccccc3s2)NC(=O)NC1c1ccc(OC)cc1 (configuration not stated)	CYP2C19 inhib 60 (no result: Mac1 fbg inh, Mac1 fbg enh)
Cc1ccc(C(=O)Nc2cccnc2)cc1S(=O)(=O)N1CCOCC1	none
CCCOc1ccc(-c2csc(NC(=O)CN3C(=O)CCC3=O)n2)cc1	none (no result: CYP2C9 act, CYP2C19 act, CYP2C9 inh, CYP2C19 inhib)
O=C(Cn1cnc2ccccc21)Nc1cc(C(F)(F)F)ccc1N1CCOCC1	none
COc1ccc(NC(=O)CCC2CCCC2)cc1OC	CYP2C19 inhib 94.9
CCC12CN(C(=O)c3ccc(OC)cc3)CC(CC)(CN(C(=O)c3ccc(OC)cc3)C1)C2=O	CYP2C19 inhib 58
Cc1cc([N+](=O)[O-])nn1CC(=O)NNC(=S)Nc1ccc(F)cc1	none (no result: Mac1 fbg inh, Mac1 fbg enh)
CC(NC(=O)CCCCCN1C(=O)c2ccccc2C1=O)c1ccc2c(c1)CCCC2 (configuration not stated)	CYP2C9 inh 92
C=CCN1CC2CC3(COc4cc(C)cc(C)c4)C=CC2(O3)C1=O (configuration not stated)	CYP2C19 inhib 65
CC1CC(=O)c2cn3c(nc2C1)nc1ccccc13 (configuration not stated)	none
Cc1ccc(C(=O)COC(=O)C2CC(=O)N(c3nc(-c4ccccc4)cs3)C2)cc1C (configuration not stated)	CYP2C9 inh 90.3
Cn1c(=O)nc2n(Cc3ccccc3)c3cccc(Cl)c3cc-2c1=O	none (no result: CYP2C9 act, CYP2C19 act, CYP2C9 inh, CYP2C19 inhib)
CS(=O)(=O)N1CCN(C(=O)c2ccc(-c3ccccc3)cc2)CC1	none
N#CC(C#N)C(c1ccsc1)c1c(-c2ccccc2)[nH][nH]c1=O (configuration not stated)	none
O=S(=O)(/C=C/c1ccccc1)Nc1ccc(N2CCOCC2)cc1	CYP2C9 inh 83.1, CYP2C19 inhib 93.7
CCCC(=O)Nc1cccc(NC(=O)c2ccc3c(c2)OCCO3)c1	CYP2C19 inhib 59.1
COc1ccc(OC)c(NC(=O)Cn2c(=O)n(CC(=O)NCc3ccco3)c(=O)c3ccccc32)c1	none
CC(Oc1cc(-c2ccccc2)cc2ccccc12)C(=O)N1CCOCC1 (configuration not stated)	none
CCOC(=O)c1nnn(CC(=O)Nc2cc(Cl)ccc2C)c1C(=O)OCC	none
CCCNC(=O)C1CCN(c2nc(C)cc(C)n2)CC1	none
CCOc1ccc(OCC)c(NS(=O)(=O)c2ccc3c(c2)n(C)c(=O)c(=O)n3C)c1	none
O=C(Nc1ccc(F)c(F)c1)c1ccc2c(c1)OCO2	CYP2C19 inhib 94.0
O=C(NC1CCCCC1)C(c1ccc2ncccc2c1)N(Cc1ccc(F)cc1)C(=O)c1cccs1 (configuration not stated)	CYP2C9 inh 84.0, CYP2C19 inhib 66.3
CCN1C(=Nc2ccc(Cl)cc2)SC/C1=C\C(=O)OC	none
Cc1ccc(NC(=S)Nc2nc(CC(=O)Nc3ccccc3)cs2)cc1	CYP2C19 inhib 59.2 (no result: Mac1 fbg inh, Mac1 fbg enh)
N#CC1=C(N)Oc2cc3ccccc3cc2C1c1cccnc1 (configuration not stated)	CYP2C9 inh 82, CYP2C19 inhib 66
Cc1nnc(SCc2ccccc2)nc1/C=C/NOCc1ccc(Cl)cc1Cl	CYP2C9 inh 88, CYP2C19 inhib 79
Cc1ccc(Nc2nc(N)nc(CN3CCc4ccccc4C3)n2)cc1	CYP2C9 inh 52, CYP2C19 inhib 55
Cn1c2c(c(=O)n(C)c1=O)C(NC(=O)c1ccco1)(C(F)(F)F)C(=O)N2 (configuration not stated)	none
CCC(C)(C)NC(=O)c1cc([N+](=O)[O-])ccc1N1CCOCC1	none (no result: CYP2C9 act, CYP2C19 act, CYP2C9 inh, CYP2C19 inhib)
Cc1cc(NC(=O)CSc2ccccc2)no1	CYP2C19 inhib 50.6
CCOc1ccccc1NC(=O)N1CCCC(c2nc3c(nnn3Cc3ccc(C)cc3)c(=O)[nH]2)C1 (configuration not stated)	none
Cn1c(=O)c2c(nc(CN3CCC(C(N)=O)CC3)n2Cc2ccccc2F)n(C)c1=O	none
CC(=O)SC(C)CC(=O)Nc1ccccc1 (configuration not stated)	CYP2C19 inhib 71
O=C1c2cccnc2C(Nc2ccccc2)N1Cc1ccco1 (configuration not stated)	none
COCC(C)NC(=O)c1cc(-c2ccc(O)cc2)on1 (configuration not stated)	CYP2C9 act 2.4
Cc1nc(N2CCC(C)CC2)c2c(C)c(C(=O)O)sc2n1	none
